Compounds without any hit were thinned out: in the full panel of roughly 79,000, 15% have a hit. Values without a mark were called inactive. Activity calls are given as the source filed them. Rule as the data show it: active = growth inhibition above about 70%; inactive = the rest.
Experiments:
[1] = NCI Yeast Anticancer Drug Screen. Data for the rad50 strain (AID 155);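 also: 0% = growth of vehicle-only cultures of the same strain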; conditions: S. cerevisiae rad50 strain growth inhibition; at 50.0 µM; stronger effect = higher value
Method in brief: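 Inhibition values express reduced yeast growth in compound-treated cultures relative to vehicle-treated controls.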

[2] = NCI Yeast Anticancer Drug Screen. Data for the mec2-1 strain (AID 157); conditions: S. cerevisiae mec2-1 strain, at 50.0 µM, stronger effect = higher value
Method in brief: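 Mutant yeast (mec2-1) grown with compound; growth inhibition relative to vehicle control reported.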

[3] = NCI Yeast Anticancer Drug Screen. Data for the sgs1 mgt1 strain (AID 161);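 also: 0% = growth of cultures given vehicle only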; conditions: S. cerevisiae sgs1 mgt1 strain, at 50.0 µM, stronger effect = higher value
Method in brief: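 Compounds are added to genetically altered yeast, and growth is compared with cultures given vehicle alone to give percent inhibition.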

[4] = NCI Yeast Anticancer Drug Screen. Data for the cln2 rad14 strain (AID 165);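 also: 0% = growth equal to vehicle treated cultures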; conditions: S. cerevisiae cln2 rad14 strain, at 50.0 µM, stronger effect = higher value
Method in brief: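 Readout is yeast growth inhibition versus vehicle-treated controls, using a strain with cln2 and rad14 alterations exposed to compound.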

[5] = NCI Yeast Anticancer Drug Screen. Data for the bub3 strain (AID 167); conditions: S. cerevisiae bub3 mutant strain, at 50.0 µM, stronger effect = higher value
Method in brief: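 Steps: expose the mutant yeast strain to compound; grow alongside vehicle-treated cultures; measure growth; express inhibition against the vehicle cultures.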

[6] = NCI Yeast Anticancer Drug Screen. Data for the mlh1 rad18 strain (AID 175); conditions: S. cerevisiae mlh1 rad18 strain growth inhibition; at 50.0 µM; stronger effect = higher value
Method in brief: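 Genetically defined yeast (DNA repair-deficient) exposed to compounds; growth inhibition determined relative to vehicle.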

SMILES	growth inhibition [1]	growth inhibition [2]	growth inhibition [3]	growth inhibition [4]	growth inhibition [5]	growth inhibition [6]
COC(=O)c1cc([N+](=O)[O-])cc([N+](=O)[O-])c1	9%	32.2%	16.5%	-8.4%	18.4%	34.1%
NS(=O)(=O)c1ccc(N=Nc2ccc([As](=O)(O)O)cc2)cc1	43%	6.6%	18.6%	19.2%	3.45%	19.9%
COc1cc(C2c3cc4c(cc3OC3(OC)COC(=O)C23)OCO4)cc(OC)c1OC(C)=O (stereo not given)	-8.95%	0.45%	-2.05%	-6.9%	-24.6%	8.1%
NNC(=O)Nc1ccc([N+](=O)[O-])cc1[N+](=O)[O-]	63.8%	0%	34.7%	20.2%	38.4%	20.5%
CCC12C=CCN3CCC4(C(=C(C(=O)OC)C1)Nc1ccccc14)[C@H]32 (stereo not given in full)	6.7%	6%	6%	-8%	7.25%	0.8%
C[N+](C)(Cc1ccccc1[N+](=O)[O-])c1ccc(N(CCCl)CCCl)cc1	-7.8%	-8.15%	-4.2%	-16.7%	-22.3%	12.6%
C=CCn1nnnc1N	-4.3%	-16.8%	-5.55%	-37.9%	3.1%	-6.2%
COC(=O)/C=C/c1ccc(Cl)cc1	-7%	-1.8%	0.5%	-36.5%	-10.2%	-7.4%
COC(=O)CCSP(=S)(Oc1ccccc1)Oc1ccccc1	-0.2%	7.85%	12.3%	4.25%	36.5%	9.1%
CCCCCCP(=O)(O)O.[Zn+2]	-33.9%	-21.8%	-9.65%	-9.9%	-35.1%	-8.75%
Cc1nc2ccccc2c(=O)n1-c1ccccc1F	-10.6%	-30.2%	-19.8%	4.8%	-20.9%	-29.8%
O=C(O)C1C2c3ccccc3C(c3ccccc32)C1C(=O)NCC1CC1 (stereo not given)	51.5%	7.55%	10.4%	13.6%	21.4%	24.2%
CC(=O)OC1CCC2(C)C(CCC3C2CCC2(C)C3CC(CC(=O)O)C2OC(C)=O)C1 (stereo not given)	16.5%	18.8%	7.3%	-0.5%	3.3%	24%
CCCCOP(=O)(OCCCC)Oc1ccc2ccccc2c1	93.1% (active)	93.2% (active)	95.4% (active)	92.8% (active)	95.1% (active)	95.4% (active)
CC(C)(C)Nc1ccccc1.[C-]#[O+].[C-]#[O+].[C-]#[O+].[Cr]	-7.75%	-2.3%	-0.55%	10.3%	28.4%	6.3%
CC(=O)OC1CCC2(C)C(CCC3C2CCC2(C)C(c4ccc(=O)oc4)C(OC(C)=O)CC32O)C1 (stereo not given)	45.5%	0.05%	21.3%	4.5%	-4.45%	-0.5%
c1ccc2c(c1)ccc1sc3c([n+]12)CCC3	-0.9%	-5.65%	-18.2%	-14.5%	2.4%	-5.3%
CCN1/C(=C/C=C2\CCC(/C=C/c3sc4ccc(Cl)cc4[n+]3CC)=C2N(c2ccccc2)c2ccccc2)Sc2ccc(Cl)cc21	14.4%	32.2%	64.9%	4.05%	57.4%	56.7%
NC(=O)CCC(NC(=O)Cc1ccccc1)C(=O)O (stereo not given) (tested in a mixture with another compound)	-4.45%	-14.1%	0.25%	-29.9%	-9.65%	8.95%
CC(=O)[O-].CC(=O)[O-].[Mn+2].c1ccc(/C(=N\Nc2ccccn2)c2ccccn2)cc1	87.8% (active)	91.5% (active)	90.5% (active)	84.2% (active)	89.2% (active)	89.4% (active)

SMILES	growth inhibition [1]	growth inhibition [2]	growth inhibition [3]	growth inhibition [4]	growth inhibition [5]	growth inhibition [6]
CCCCCCCC/C=C\CCCCCCCC(=O)OCC(COC(=O)CCCCCCC/C=C\CCCCCCCC)OC(=O)N(CCCl)CCCl	-29.2%	-9.25%	-18.4%	33.6%	-24.2%	5.45%
O=[N+]([O-])NC1=NCCN1CCCl	-17.2%	-13.6%	-4.6%	-25.1%	-12.6%	9.15%
COC(=O)CCCCCCCCCCN(CCCl)CCCl	39.6%	29.1%	31.9%	26.2%	21%	67%
CSCCC(NC(=O)C(Cc1ccccc1)NC(=O)CNC(=O)CNC(=O)C(N)Cc1ccc(O)cc1)C(=O)O (stereo not given)	12.4%	2.2%	-6.45%	26.2%	14.4%	16.2%
[N-]=[N+]=NC(=O)Nc1ccccc1F	-6.4%	-1.1%	-14.6%	-19.3%	-19.6%	16.1%
CCCCN1C(=O)CC(=O)N(c2ccccc2)C1=O	-8.55%	-28%	-3.8%	14.3%	-14.4%	-4.35%
O=C(O)CCCC(=O)CCCC(=O)O	0.3%	4.35%	22.9%	7.45%	24.6%	21.4%
CN(C)c1ccc(C=C2C(=O)NC(=O)NC2=O)cc1	37.9%	-16.4%	19.1%	14.4%	14.8%	9.65%
O=C(Cc1ccc(N(CCCl)CCCl)cc1)NC1CCCC1	-0.05%	-16.6%	-13.9%	-22.9%	-2.3%	18.1%
CCOP(=O)(OCC)/C(C#N)=C/c1cnc(C)[nH]1	-52.4%	24%	-36%	26.4%	16.1%	-5.55%
BrCCCBr	15.1%	5.8%	14.4%	10.7%	12.4%	21.3%
CCC[As](=O)(O)CC[As](=O)(O)CCC	15.8%	34.2%	59.3%	-3.05%	0.8%	14.4%
CCOP(=O)(O)OCC	-16.6%	-20.4%	-20.1%	-0.25%	0.95%	-49.9%
O=C1CC(=O)NC(=S)N1	2.15%	21.1%	-13.5%	-21.4%	4.85%	-5.75%
C=CCN1CC2CN=NC2(C#N)C1 (stereo not given)	-10.8%	6.45%	0.65%	-22.3%	6.7%	-4.95%
CCOC(=O)CN(Cc1ccccc1)Cc1c(C(=O)c2ccccc2)c2ccccc2n1C(=O)c1ccccc1	3.75%	-11.8%	-10.9%	-75.2%	-16.6%	-18.6%
CCOP(C)(=O)C(N)Cc1ccc(OC)c(OC)c1 (stereo not given)	-39.6%	-59.5%	-40.1%	-16.4%	1.1%	-34.5%
CCC(C#N)N1CC1 (stereo not given)	-7.05%	12.7%	-6.4%	18.1%	-4.35%	6%
N#CS.N=C=S.N=C=S.[Co+3].[NH-]CC[NH-].[NH-]CC[NH-]	10.5%	10.2%	36.4%	3.5%	27.9%	10.7%
CN(C)c1ccc(NP(=O)(Nc2ccc(N(C)C)cc2)N(CCCl)CCCl)cc1	24.2%	2.1%	11%	5.8%	12.2%	7.6%

Reference: PubChem BioAssay (NCI)
